The values below come from PubChem BioAssay (NCI).

This is part of a sample that, as a whole, favours compounds with a hit. Of some 83,000 tested, about 20% had one in any assay.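 In brief: 96-well plates, 48 h treatment, single concentration, percent growth endpoint.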 Active and inactive are the calls of the source. How the source made its calls: active means growth percent below 10; inactive means the rest.

The test system of the test is RXF 393 renal. Briefly: NCI-60 one-dose screen, 48 h (100 = growth as untreated, 0 = no growth, -100 = all killed). The note with it: 10 µM unless noted.
For the molecule `Cc1cccc2c1NC(=O)C2(c1ccc(O)cc1)c1ccc(O)cc1`, the growth was -11.2% (active). Next, `CN1CCN(Cc2ccc3c(NNC(=O)c4ccccc4)nc4cc(F)ccc4n23)CC1`: 39% (inactive). Take `COc1ccc2[nH]cc(-c3nc(-c4cn(C)c5c(Cl)nccc45)cs3)c2c1`: the growth is 32.5% (inactive). The result for `O=C(CCc1nnc(Cn2cnc3nc[nH]c3c2=O)o1)c1nc2ncccc2[nH]1` reads 102% (inactive). Consider `CC1=Nc2cnc(Nc3ccc(OCCN4CCCCC4)cc3)nc2Nc2ccccc21`, for which the growth was 33.6% (inactive). With `Cc1nc2ncnc(Cl)c2[nH]1`, the growth was 112% (inactive). As for `CC(C)(C)[Si](C)(C)O[C@H]1C(=O)C=CN2CC=C[C@@H]12`, the growth is 109% [100 µM] (inactive). Turning to `c1cnc2[nH]cc(-c3csc(-c4cn(CCCN5CCOCC5)c5ccccc45)n3)c2c1`, the growth is 24.9% (inactive).

Consider `Cc1ccccc1Cn1cnc2ccc(-c3cc(NC(=O)c4ccc(NC5CCN(C)CC5)cc4)n[nH]3)cc21`, for which the growth was 4.62% (active). Take `COC(C(=O)[C@@H](O)[C@@H](C)O)[C@@H]1Cc2cc3cc(O[C@H]4C[C@@H](O[C@H]5C[C@@H](O)[C@H](O)C(C)O5)[C@H](O)C(C)O4)cc(O)c3c(O)c2C(=O)[C@H]1O[C@H]1C[C@@H](O[C@H]2C[C@@H](O[C@H]3C[C@@H](OC)[C@H](O)C(C)O3)[C@@H](O)C(C)O2)[C@H](O)C(C)O1` (stereo partly specified): the growth is 27.6% (inactive). The result for `Cc1cc(Cl)ccc1Nc1nc(C(F)(F)F)ccc1C(=O)N/N=C/c1ccc([N+](=O)[O-])cc1` reads 5.4% (active). With `COc1cc(N2C(=O)[C@H](O)C2c2ccc(SC)cc2)cc(OC)c1OC` (stereo partly specified), the growth is 15.3% (inactive). The result for `Fc1cc2c(cc1Cl)N(c1ncnc3ccc(-c4cnc5[nH]ncc5c4)cc13)CC2` reads 38.5% (inactive); that for `COc1ccccc1NC(=O)Cn1cc(CN2CCN(c3ccnc4cc(Cl)ccc34)CC2)nn1`, 85.8% (inactive). Next, `COc1cc(CNC(=O)CCCC/C=C/C(C)C)ccc1OCc1nnc(Nc2ccc([N+](=O)[O-])cc2)o1`: 54.1% (inactive); `O=C(NCCCN1CCOCC1)c1cccc(N2C(=O)/C(=C/c3ccc(F)cc3)SC2=S)c1`: 94.2% (inactive). As to `O=C(CSc1nnc2n1S(=O)(=O)c1ccccc1N2c1ccccc1)Nc1nc2ccc(F)cc2s1`, the growth is 87.1% (inactive). `N#Cc1nc(-c2ccccc2)oc1S(=O)(=O)N1CCOCC1`: the growth is 91% (inactive). Regarding `CC(C)c1ccc(COCc2cc(CN3CCCC3)c(O)c3ncccc23)cc1`, the growth is 3.03% (active).

Consider `Cc1cc(N)c2cc(NC(=O)/C=C\c3ccccc3Cl)ccc2n1`, for which the growth is -78.2% (active). For `COc1ccc(Cc2cc(-c3ccccc3)nn(Cc3ccccc3)c2=O)cc1OC`, the growth was 42.4% (inactive).

As to `O=C1/C(=C/c2ccc(F)cc2)COc2ccc(O)cc21`, the growth is 104% (inactive).

Consider `CCOP(=O)(OCC)c1nc(-c2ccccc2)oc1NCc1cccnc1`, for which the growth was 110% (inactive). With `C/C(=C(/c1ccc(Cl)cc1)c1ccc(OCCN2CCCC2)cc1)c1ccc(Cl)cc1`, the growth was 72% (inactive). With `CC(C)=CCC[C@](C)(O)[C@H]1CC[C@]2(C)[C@@H]1CC[C@@H]1[C@@]3(C)Cc4nccnc4C(C)(C)[C@@H]3CC[C@]12C`, the growth is 94.3% (inactive). With `CC1=Nc2cnc(Nc3ccc(OCCN4CCCC4)cc3)nc2Nc2ccccc21`, the growth was 36% (inactive).
